High-throughput results from PubChem.
Most compounds without a hit are left out; they make up all but 1.3% or so of the library.
CRFBP-R2 agonist = agonists of human CRF-binding protein/CRF-R2 receptor complex; activation, % at 13.2 µM; HEK293 CRF-R2/CRF-BP, calcium dye fluorescence (FLIPR); percent of saturating CRF peptide response; 0.46% of 350,000 active;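 active means activation of at least 50%, plus an integration ratio under a set limit after plate pattern correction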;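 further: plate controls were neutral control wells without compound for no effect and CRF at EC100 for full effect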
LANA DNA inh = inhibitors of KSHV LANA C-terminal domain DNA binding; 0.078% of 340,000 active; MBP-C-LANA/FAM-LBS DNA binding, fluorescence polarization; inhibition, % at 9 µM; AID 504423;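 active means highest replicate inhibition at or above 60% at 9 µM, even if other replicates fall short; inactive means all replicates below 60% inhibition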;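 further: 0% = neutral control wells and 100% = 4 µM acridine orange control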
RTF Ca sens act = increases calcium sensitivity of human cardiac regulated thin filaments; 0.24% of 340,000 active; activation, % at 7.2 µM; AID 493008; P19429+P45379; IANBD-labeled TnC RTF fluorescence at EC20 calcium; 0% EC20 calcium, 100% full calcium;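 active means activation above the mean over all tested compounds plus 3 SD, cut at about 30% in these data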;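 further: rise in fluorescence read as greater calcium sensitivity of cardiac thin filaments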
CRFBP-R2 block = blocks CRF-induced signaling of the CRF-BP/CRF-R2 complex; HEK293 CRF-R2/CRF-BP, CRF-induced calcium fluorescence; inhibition, % at 11.8 µM; 0.59% of 350,000 active; AID 588475;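 active means inhibition of the ligand-induced calcium signal above about 50% at the single tested concentration, limit read from the data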
Keap1 Nrf2 FP = Keap1-Nrf2 (human) interaction inhibition; Keap1 Kelch-Nrf2 peptide fluorescence polarization, 1536-well; inhibition, % at 9.4 µM; AID 504523; Q14145; 0.15% of 340,000 active; in the data active means inhibition above about 12%;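 further: human Keap1 Kelch domain with fluorescein labeled Nrf2 9mer peptide probe; 0% = neutral control wells and 100% = peptide positive control; higher means more block of Keap1 binding to Nrf2 peptide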
Target sequence (Q14145 whole entry, looked up, the tested form may be a part): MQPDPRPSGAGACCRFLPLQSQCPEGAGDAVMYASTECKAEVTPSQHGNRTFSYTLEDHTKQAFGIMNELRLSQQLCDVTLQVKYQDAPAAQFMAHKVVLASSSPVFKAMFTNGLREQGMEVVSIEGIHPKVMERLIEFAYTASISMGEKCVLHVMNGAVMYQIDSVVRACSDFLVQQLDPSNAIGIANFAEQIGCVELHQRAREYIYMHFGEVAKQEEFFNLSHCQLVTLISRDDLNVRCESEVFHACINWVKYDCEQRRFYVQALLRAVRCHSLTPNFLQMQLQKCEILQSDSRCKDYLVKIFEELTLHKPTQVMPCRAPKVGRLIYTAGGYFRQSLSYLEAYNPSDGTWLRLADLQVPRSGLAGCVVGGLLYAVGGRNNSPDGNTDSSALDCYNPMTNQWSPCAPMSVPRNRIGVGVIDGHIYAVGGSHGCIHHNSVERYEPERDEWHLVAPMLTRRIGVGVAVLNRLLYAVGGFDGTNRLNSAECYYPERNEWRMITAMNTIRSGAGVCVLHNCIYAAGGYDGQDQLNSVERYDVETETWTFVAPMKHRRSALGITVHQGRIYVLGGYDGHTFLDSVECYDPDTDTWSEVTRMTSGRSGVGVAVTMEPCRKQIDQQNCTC
Cardiac RTF inh = cardiac RTF calcium desensitization | P19429+P45379 | IANBD-labeled cardiac RTF, Ca2+ fluorescence | inhibition, % at 7.15 µM | 0.12% of 340,000 active | AID 493244;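 active means inhibition above the mean inhibition of all tested compounds plus 3 SD, cut at about 17% in these data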;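 further: assay run at fixed EC70 calcium of 1.6 mM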
Active calls of the source: *; i = inactive; . = no result given.

SMILES | CRFBP-R2 agonist | LANA DNA inh | RTF Ca sens act | CRFBP-R2 block | Keap1 Nrf2 FP | Cardiac RTF inh
Cc1ccccc1N1C(=O)NC(=O)/C(=C/c2ccc(N3CCOCC3)o2)C1=O | 29.2 | -40.1 | 50.9* | -21.0 | -159.2 | -61.2
CC1(C)OC(c2ccccc2)=C/C(=C/C=C2C(=O)NC(=S)NC2=O)O1 | 144.4* | . | . | -193.9 | . | .
CC(C)(C)c1cc(C=C(C#N)C#N)cc(C(C)(C)C)c1O | 53.4* | -2.7 | 2.0 | 35.1 | 5.4 | 8.6
Cc1ccccc1N1C(=O)NC(=O)/C(=C\c2cc(Br)c(N3CCOCC3)o2)C1=O | 112.7* | -38.6 | 64.4* | -111.7 | -205.1 | -50.5
NC(Cc1ccc(O)cc1)C(=O)NN=Cc1ccc(N(CCCl)CCCl)cc1 (configuration not stated) | 1.3 | -2.1 | 2.5 | 60.1* | -2.0 | -1.1
Cc1c(NS(=O)(=O)c2ccccc2)ccc([N+](=O)[O-])c1Cl | 28.7 | -0.1 | -1.9 | 54.4* | 0.6 | 1.2
COc1ccc(CN2C(=O)NC(=O)/C(=C/c3ccoc3)C2=O)cc1 | 9.9 | 1.4 | 20.2 | 51.3* | -103.8 | -61.6
O=C1NC(=S)SC1=Cc1ccc(N(CCCl)CCCl)cc1 | 88.1* | -22.9 | 94.3* | -100.1 | -46.0 | -75.8
CCOc1ccc(-n2c(-c3ccoc3)nc3ccccc3c2=O)cc1 | -0.5 | 0.5 | -4.1 | -11.9 | -0.4 | -6.0
CCc1ccc(C(=O)C23CN4CN(CN(C4)C2)C3)cc1 | 0.9 | 0.2 | 0.5 | -4.5 | 1.6 | -8.9
O=C1NC(=S)NC(=O)C1=Cc1cccc2cc3ccccc3cc12 | 1.1 | -0.4 | 6.3 | 1.1 | 1.5 | -5.9
CCCCCCNC(=O)N[C@@H](Cc1ccc(O)cc1)C(=O)NCCC[C@H]1CN2C(=NC[C@H]2C)N1CC1CCC1 | -2.6 | . | . | 13.3 | . | .
Cn1cc(C(=O)c2ccccc2)c2ccccc21 | -10.7 | 0.0 | -3.9 | 52.8* | 1.3 | -0.6
O=C1NC(=O)N(c2ccc3c(c2)OCO3)C(=O)/C1=C\c1ccc(N2CCCCC2)o1 | 73.4* | -38.3 | 50.2* | -37.9 | -58.2 | -88.2
CN1/C(=C\C=C2C(=O)NC(=S)NC2=O)C(C)(C)c2ccccc21 | 214.8* | -1.3 | 433.2* | -176.7 | -7.5 | i
N#CC(C#N)=Cc1ccc(O)c(O)c1 | 9.2 | 0.0 | 6.6 | -19.5 | -8.4 | -0.8
CCOP(=S)(OCC)SCSP(=S)(OCC)OCC | -1.4 | -1.2 | -1.7 | 18.6 | -3.5 | 7.3
O=C1NC(=O)C(=Cc2coc3ccccc3c2=O)C(=O)N1 | 71.3* | 1.1 | 11.3 | -45.1 | -9.1 | -4.3
O=Cc1c(C(=O)O)n(Cc2ccc(Cl)cc2)c2ccccc12 | 30.8 | -11.3 | 319.9* | -36.9 | -84.6 | -342.8
c1ccc2c(CN3CCCCCC3)c[nH]c2c1 | -1.3 | -0.5 | -4.2 | -3.8 | -2.1 | 6.0
Cc1c2ccncc2c(C)c2c1[nH]c1ccccc12 | 101.0* | 1.0 | 4.1 | -135.1 | -2.8 | 10.1
O=C1NC(=O)N(c2ccccc2F)C(=O)/C1=C/c1cn(CC(=O)N2CCOCC2)c2ccccc12 | 4.2 | . | . | -14.9 | . | .
Cc1ccc2c(c1)CCCN2N=O | -0.5 | -0.6 | -5.3 | -0.2 | 2.8 | -6.2
O=c1[nH]c(=O)n(-c2ccc(F)cc2)c(O)c1/C=C1\C=Nc2ccccc21 | 102.1* | 4.5 | 6.6 | -47.5 | -3.6 | -11.2
O=C1NC(=O)C(=Cc2csc3ccccc23)C(=O)N1 | 2.0 | -1.1 | 2.5 | -27.2 | -2.4 | -0.9
SMILES | CRFBP-R2 agonist | LANA DNA inh | RTF Ca sens act | CRFBP-R2 block | Keap1 Nrf2 FP | Cardiac RTF inh
Cc1ccc(OC(=O)N(C)C[C@@H]2OCc3cnnn3CCCC(=O)N([C@@H](C)CO)C[C@@H]2C)cc1 | 1.8 | . | . | 60.1* | . | .
Cc1cc(Cl)nc(N)n1 | -0.9 | 1.6 | 17.5 | -11.5 | 3.6 | -16.4
COC(=O)C1=C(c2ccc(F)cc2OCc2ccccc2)C[C@@H]2CC[C@H]1N2C(=O)NCCO | -0.3 | -1.4 | -0.6 | 0.2 | -6.2 | -4.0
CN1CN(c2ccccc2)C2(CCN(CCCSc3ccccc3NC(=O)/C=C/c3ccccc3)CC2)C1=O | 94.7* | -1.2 | -3.0 | -9.2 | -2.9 | -3.3
COc1ccc(CN2C(=O)NC(=O)/C(=C/c3cc(OC)c(OC)c(OC)c3)C2=O)cc1 | 12.8 | 0.3 | 6.7 | 0.4 | -7.7 | -2.1
CC(C)(C)C1(CCO)C(=O)NC(=S)NC1=O | -2.7 | 2.1 | 0.1 | -6.3 | -2.0 | -11.5
CCOc1ccc(N2C(=O)/C(=C/c3ccco3)C(=O)NC2=S)cc1 | -1.9 | 20.1 | -39.9 | 8.9 | -2.1 | 56.0*
CCC1(CC)C(=O)N(Cc2ccccc2)C(=O)N(Cc2ccccc2)C1=O | 9.9 | -0.2 | -5.7 | 86.6* | 0.5 | -4.4
C[C@]12CCC3C(CCC4=CC(O)CC[C@@]43/C=N/O)C1(O)CCC2C1=CC(=O)OC1 (some centres not stated) | 0.6 | 0.7 | -1.8 | -6.6 | -4.3 | -8.5
CCN(CCNc1ccc([N+](=O)[O-])c2cccnc12)S(=O)(=O)c1ccccc1 | -0.6 | -0.4 | 0.1 | 18.1 | 3.7 | 2.2
CN(C)c1cc(N)c2c(n1)CCC2 (tested in a mixture with another compound) | -1.7 | -3.8 | -0.3 | 2.6 | -1.8 | -7.4
O=c1[nH]c(=O)n(-c2ccccc2F)c(O)c1/C=C1\C=Nc2ccccc21 | 3.2 | 1.7 | -2.7 | -29.7 | -8.5 | -11.9
CCCCn1c(O)c(C(C)=Nc2c(C)n(C)n(-c3ccccc3)c2=O)c(=O)[nH]c1=O | 0.5 | 1.5 | -2.1 | -11.8 | -2.8 | -3.0
CC(C)CNP(=S)(c1ccccc1)C(C)(C)C (configuration not stated) | -0.7 | -0.2 | 5.9 | 65.6* | 2.7 | -1.1
O=C(O)CCCc1ccc(N(CCCl)CCCl)cc1 | -0.5 | -4.9 | -0.4 | 6.6 | -2.6 | -0.8
CC/C=C/CC(=O)N[C@@H](c1ccccc1)[C@@H](O)C(=O)O[C@H]1C[C@@]2(O)[C@@H](OC(=O)c3ccccc3)C3[C@](C)(C(=O)[C@H](OC(C)=O)C(=C1C)C2(C)C)[C@@H](O)C[C@H]1OC[C@@]31OC(C)=O (some centres not stated) | -1.6 | 0.0 | -1.8 | -26.9 | -0.8 | -3.4
N#CC(C#N)=Cc1ccc(-c2ccccc2F)o1 | 34.8 | 2.3 | 36.5* | -53.6 | -2.7 | -36.2
Cn1cc(C=C2C(=O)NC(=O)NC2=O)c2ccccc21 | 59.1* | 10.5 | 14.0 | -35.8 | 6.4 | -2.4
O=c1[nH]c(=S)n(-c2ccccc2)c(O)c1C=NCCN1CCNCC1 | -2.3 | 0.2 | -0.2 | 7.5 | -2.3 | -10.8
CCOc1ccc(N2C(=O)/C(=C\c3cccs3)C(=O)NC2=S)cc1 | 1.0 | . | . | -5.9 | . | .
C=CCOC(=O)C1=C(C)OC(N)=C(C(=O)OCC)C12C(=O)N(CC(N)=O)c1ccccc12 (configuration not stated) | 0.2 | 0.4 | 3.9 | -32.5 | 1.2 | -13.1
Cc1cc2c(C(F)(F)F)cc(=O)oc2c2c1NCCC2 | 178.4* | 1.9 | 63.1* | -214.5 | 8.3 | -105.2
